{"source": "PubChem BioAssay (NCI)", "note": "Several values for one entry are separate records, joined by “and”; a condition that tells them apart may be missing. Identical values can stand only once. This is part of a sample that, as a whole, favours compounds with a hit. Of some 83,000 tested, about 20% had one in any assay.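 Compound tested at a single concentration for 48 hours in 96-well plates; a percent growth value below 10 was scored as active.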 Unmarked numbers belong to inactive results. Activity calls are given as the source filed them.", "data": [{"system": "HL-60(TB) leukemia", "assay": "NCI-60 one-dose screen, 48 h (100 = growth as untreated, 0 = no growth, -100 = all killed)", "details": "10 µM unless noted", "values": [{"smiles": "Cc1cccc2cc(-c3cc(-c4ccccc4)nc(=O)[nH]3)c(Cl)nc12", "growth": "55.3%"}, {"smiles": "NC1(c2ccc(-c3ccc4ncnc(NCc5ccccc5)c4c3)cn2)COC1", "growth": "113% and 106%"}, {"smiles": "C/C(=C\\CSc1ccccc1C(=O)O)CCCC(C)CCCC(C)CCCC(C)C", "note": "(stereo unspecified)", "growth": "41.2%"}, {"smiles": "N#Cc1ccc(C(=O)Nn2c(N)cc3ccccc3c2=O)cc1", "growth": "98.5%"}, {"smiles": "C=Cn1cc(C(=O)O)c(=O)c2cc(F)c(N3CCN(c4nccc(-c5nccs5)n4)CC3)cc21", "growth": "-24.7% (active)"}, {"smiles": "COc1cc(C2CC(c3ccc(Cl)cc3)=Nc3c(N)nc(N)nc3N2)ccc1Oc1nc(Nc2ccc(F)cc2)nc(N(C)C)n1", "note": "(stereo unspecified)", "growth": "16.3%"}, {"smiles": "Clc1ccc2c(NCCNC34CC5CC(CC(C5)C3)C4)ccnc2c1", "growth": "-53.1% (active)"}, {"smiles": "Nc1cc(-c2cccc(C(=O)NCc3ccc4c(c3)OCO4)c2)ccn1", "growth": "98.1%"}, {"smiles": "CN(C)CCn1c2ccccc2c2nc3cc4ccccc4cc3nc21", "growth": "-51.2% (active)"}, {"smiles": "COc1cc(C2CC(c3ccc(Oc4ccc(Cl)cc4)cc3)=NN2c2nc(-c3ccc(Cl)cc3)c(C#N)c(N3CCOCC3)n2)cc(OC)c1OC", "note": "(stereo unspecified)", "growth": "102%"}, {"smiles": "COc1cc(OC(F)(F)F)ccc1C(=O)Nc1sc2c(c1C#N)CCC(=O)C2", "growth": "38%"}, {"smiles": "Cc1ccc(C(=O)Nc2cc(-c3ccncc3)cc(C(F)(F)F)c2)cc1C#Cc1cnc2cccnn12", "growth": "16.8%"}, {"smiles": "COc1cc2oc(-c3cccc(C(=O)Nc4ccc(Cl)cc4)c3)cc(=O)c2c(OCCN)c1OC", "growth": "-56.5% (active)"}, {"smiles": "CCCn1c(=O)c2[nH]c(-c3ccc(OCc4nc5ccc(C#N)cc5[nH]4)cc3)nc2n(CCC)c1=O", "growth": "95.4%"}, {"smiles": "O=C(Cn1c(-c2ccccc2)nc2ccccc21)N=Nc1c(O)[nH]c2ccc(Br)cc12", "growth": "42.4%"}, {"smiles": "CCCCN1C(=O)/C(=C\\C(=O)c2cc3ccccc3oc2=O)c2ccccc21", "growth": "74.8%"}, {"smiles": "O=c1[nH]n(C(=S)N/N=C/c2ccc(F)cc2)c(=O)c2ccccc12", "growth": "44.7%"}, {"smiles": "COc1ccc([C@H]2C(C(=O)c3ccc(Cl)cc3)C3(N[C@@H]2c2ccccc2)C(=O)Nc2ccccc23)cc1", "note": "(stereo partly specified)", "growth": "29.2%"}, {"smiles": "C#CCN(C)CCCOc1ccc(N(CC)C(=O)c2cc(C(C)C)c(O)cc2O)cc1Cl", "growth": "-63.8% (active)"}, {"smiles": "CN(C)c1nc(NCCNS(=O)(=O)c2ccc(C(=O)/C=C/c3ccc(C(F)(F)F)cc3)cc2)nc(N2CCOCC2)n1", "growth": "-25.1% (active)"}, {"smiles": "O=C(c1ccccc1)c1ccc2nc(-c3ccccc3Br)[nH]c2c1", "growth": "-52.4% (active)"}, {"smiles": "COC(=O)c1cc(C(=O)C(F)(F)F)n2c3ccccc3c3ccccc3c12", "growth": "99.5%"}, {"smiles": "CCCCCCCCc1ccc(C(=O)Nc2ccc(C)c(OP(=O)(O)O)c2)cc1", "growth": "78.4%"}, {"smiles": "O=C1N/C(=N\\c2nccs2)S/C1=C\\c1cccs1", "growth": "25.1%"}, {"smiles": "CC(C)CN1C(=O)/C(=C\\C(=O)c2cc3ccccc3oc2=O)c2ccccc21", "growth": "96.1%"}, {"smiles": "Cc1nc2sccn2c1-c1nnc(SCC(C)C)o1", "growth": "93.2%"}, {"smiles": "C=CCn1c(SCC(=O)Nc2ccc(C(=O)/C=C/c3ccccc3)cc2)nnc1-c1c[nH]c2ccccc12", "growth": "32.4%"}, {"smiles": "O=C(COc1ccc2c(c1)CCCC(=O)N2)NCc1ccccc1", "growth": "70.4%"}, {"smiles": "Cn1cc(-c2cc(N)n3nc(-c4cn(C)c5ncccc45)cc3n2)c2cccnc21", "growth": "39.2%"}, {"smiles": "O=C1Nc2cc(-c3ccc(NC(=O)c4cccs4)cc3)ccc2/C1=C/c1ccc[nH]1", "growth": "90.9%"}, {"smiles": "CN(C)c1ccnc(CNCCSC2(c3ccccc3)c3ccccc3C=Cc3ccccc32)c1", "growth": "-42.8% (active)"}, {"smiles": "COc1ccc2c(c1)c(-c1cc(N)n3nc(-c4c[nH]c5ccccc45)cc3n1)cn2C", "growth": "-32.4% (active)"}, {"smiles": "N#Cc1c(-c2cccc3ccccc23)cc(-c2cccc(OCC(=O)O)c2)[nH]c1=O", "growth": "82.2%"}, {"smiles": "CNC(=O)c1cc(Oc2ccc3nc(NC(=O)Nc4cccc(OC(F)(F)F)c4)sc3c2)ccn1", "growth": "62.7%"}, {"smiles": "CN1C(=O)C2(C(C#N)=C(c3ccc(Cl)cc3)Nc3c2c(-c2ccccc2)nn3-c2ccccc2)c2ccccc21", "note": "(stereo unspecified)", "growth": "50.3%"}, {"smiles": "CC(=O)Oc1ccccc1C(=O)[Se]CC(=O)Nc1cccc(C(F)(F)F)c1", "growth": "-14.9% (active)"}]}]}
